According to PubChem BioAssay (NCATS):
Unmarked numbers belong to inactive results. Inconclusive results are not listed. Calls of active or inactive are those of the source. Calls come from the whole dose curve; as a rule, active = well fitted curve in the direction sought with a large enough effect; inconclusive = small, poorly fitted or top-dose-only effect, or another doubt; inactive = no such curve, though single readings can be large; an effect the other way counts as inactive or inconclusive.

System: not listed separately
Test: KB-8-5-11 P-gp reporter qHTS against the NCATS DSHEA and TCM libraries (AID 1919977); note: potency is the fitted concentration of half-maximal effect; for activity change, negative = inhibition: 0% is about no effect
Settings: KB-8-5-11 cells; series mostly up to 26.1 µM; activity change, negative = inhibition: at the top concentration
Procedure, shortened: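 CellTiter-Glo luminescence measured viability after ~72 h exposure (37C, 5% CO2) of KB-8-5-11 cervical adenocarcinoma cells overexpressing P-gp. Colchicine was omitted during assay. Substances were tested as titrations.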

Structure (SMILES)	activity change, negative = inhibition [%]	Potency
C=C[C@H]1CN2CC[C@@]3(C(=O)Nc4ccccc43)[C@@H]2C[C@@H]1/C(=C\OC)C(=O)OC	-12.2	
CC[C@@H]1CN2CC[C@]3(C(=O)Nc4ccccc43)[C@@H]2C[C@@H]1/C(=C\OC)C(=O)OC	-17.1	
COc1cc2c(cc1O)C[C@H]1c3c(cc(OC)c(O)c3-2)CCN1C	-20.2	
C=C[C@H]1CN2CCc3c([nH]c4ccccc34)[C@H]2C[C@@H]1/C(=C\OC)C(=O)OC		22.4 µM (active)
CCCCCCCCCCCCCCCCCCCC(=O)O	-6.43	
COC1=C[C@@]23CCN(C)[C@H](Cc4ccc(OC)c(O)c42)C3=CC1=O	-11	
COC(=O)C1=CO[C@@H](C)[C@@H]2CN3CC[C@@]4(C(=O)Nc5ccccc54)[C@@H]3CC12 (some centres not stated)	-16.8	

System: not listed separately
Test: qHTS Counterscreen for compound interference against the NCATS DSHEA and TCM libraries (AID 1919978);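 note: compounds preincubated with 1 µM D-luciferin or buffer before detection reagent; % of control where 0% means no effect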
Settings: firefly luciferase detection reagent interference, luminescence
Procedure, shortened: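 With 1 uM D-luciferin or phosphate buffer only, compounds at final 19.5 nM–39.8 uM were incubated for 15 min at room temperature. Luciferase detection reagent was then added, and luminescence was measured after a further 30 min at room temperature.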

Structure (SMILES)	max response [%]
C=C[C@H]1CN2CC[C@@]3(C(=O)Nc4ccccc43)[C@@H]2C[C@@H]1/C(=C\OC)C(=O)OC	-1.45
CC[C@@H]1CN2CC[C@]3(C(=O)Nc4ccccc43)[C@@H]2C[C@@H]1/C(=C\OC)C(=O)OC	-3.13
COc1cc2c(cc1O)C[C@H]1c3c(cc(OC)c(O)c3-2)CCN1C	-3.09
C=C[C@H]1CN2CCc3c([nH]c4ccccc34)[C@H]2C[C@@H]1/C(=C\OC)C(=O)OC	-1.5
CCCCCCCCCCCCCCCCCCCC(=O)O	0.104
COC1=C[C@@]23CCN(C)[C@H](Cc4ccc(OC)c(O)c42)C3=CC1=O	-3.14
COC(=O)C1=CO[C@@H](C)[C@@H]2CN3CC[C@@]4(C(=O)Nc5ccccc54)[C@@H]3CC12 (some centres not stated)	3.44

System: not listed separately
Test: Dual reporter qHTS for agonist of Pregnane X Receptor (hPXR) against the NCATS DSHEA and TCM libraries: Fluorescence readout (AID 1920058); note: 0% is about no effect
Settings: PXR dual reporter cells; series mostly up to 40 µM; activation: at the top concentration
Procedure, shortened: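 Fluorescence read-out for cell viability: CellTiter-Fluor, 1 h at 37 °C, Ex/Em 405/540 nm. This followed ~24 h treatment of hPXR-Luc HepG2 cells with substances in agonist mode.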

Structure (SMILES)	activation [%]
C=C[C@H]1CN2CC[C@@]3(C(=O)Nc4ccccc43)[C@@H]2C[C@@H]1/C(=C\OC)C(=O)OC	-31.4
CC[C@@H]1CN2CC[C@]3(C(=O)Nc4ccccc43)[C@@H]2C[C@@H]1/C(=C\OC)C(=O)OC	-23.5
COc1cc2c(cc1O)C[C@H]1c3c(cc(OC)c(O)c3-2)CCN1C	-72.8
C=C[C@H]1CN2CCc3c([nH]c4ccccc34)[C@H]2C[C@@H]1/C(=C\OC)C(=O)OC	-13.6
CCCCCCCCCCCCCCCCCCCC(=O)O	-4.88
COC1=C[C@@]23CCN(C)[C@H](Cc4ccc(OC)c(O)c42)C3=CC1=O	15.4
COC(=O)C1=CO[C@@H](C)[C@@H]2CN3CC[C@@]4(C(=O)Nc5ccccc54)[C@@H]3CC12 (some centres not stated)	-1.52

Target: Nuclear receptor subfamily 1 group I member 2 (Homo sapiens) (UniProt O75469)
Sequence (O75469 whole entry, looked up): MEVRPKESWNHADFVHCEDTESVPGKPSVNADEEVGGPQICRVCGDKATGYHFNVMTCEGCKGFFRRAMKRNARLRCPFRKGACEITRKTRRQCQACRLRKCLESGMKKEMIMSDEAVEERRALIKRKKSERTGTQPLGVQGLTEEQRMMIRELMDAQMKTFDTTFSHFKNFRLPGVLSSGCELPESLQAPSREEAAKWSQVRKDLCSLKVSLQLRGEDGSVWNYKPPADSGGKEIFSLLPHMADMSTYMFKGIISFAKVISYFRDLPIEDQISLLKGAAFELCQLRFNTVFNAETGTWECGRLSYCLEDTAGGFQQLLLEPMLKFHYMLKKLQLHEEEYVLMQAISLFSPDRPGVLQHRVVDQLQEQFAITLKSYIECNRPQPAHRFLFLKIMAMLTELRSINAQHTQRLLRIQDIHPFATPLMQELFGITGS
Test: Dual reporter qHTS for agonist of Pregnane X Receptor (hPXR) against the NCATS DSHEA and TCM libraries: Luminescence readout (AID 1920059); note: potency is the fitted concentration of half-maximal effect; for activation: 0% is about no effect
Settings: hPXR dual reporter cells, luciferase luminescence agonist; series mostly up to 40 µM; activation: at the top concentration
Procedure, shortened: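 hPXR-LucHepG2 cells in phenol red-free DMEM with 5% charcoal-stripped FBS, 2000 cells/well, attached 5 h, then exposed 24 h at 37C to compounds; rifampicin as positive agonist control (2.8 nM–92 uM). Luciferase luminescence read.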

Structure (SMILES)	activation [%]	Potency
COc1cc2c(cc1O)C[C@H]1c3c(cc(OC)c(O)c3-2)CCN1C	34.8	
CCCCCCCCCCCCCCCCCCCC(=O)O	8.69	
COC(=O)C1=CO[C@@H](C)[C@@H]2CN3CC[C@@]4(C(=O)Nc5ccccc54)[C@@H]3CC12 (some centres not stated)		10 µM (active)

Target: Nuclear receptor subfamily 1 group I member 2 (Homo sapiens) (UniProt O75469)
Test: Dual reporter qHTS for antagonist of Pregnane X Receptor (hPXR) against the NCATS DSHEA and TCM libraries: Luminescence Readout (AID 1920060);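 note: HepG2 cells carrying hPXR luciferase reporter stimulated with rifampicin at 2 µM; 0% is about no effect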
Settings: hPXR dual reporter cells, luciferase luminescence, antagonist mode; series mostly up to 40 µM; activity change, negative = inhibition: at the top concentration
Procedure, shortened: (§1)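 Antagonist mode: rifampicin 2 uM final co-added with compounds to hPXR-LucHepG2 cells for 24 h at 37C. Viability by CellTiter-Fluor, Ex/Em 405/540 nm, 1 h; reporter by ONE-Glo luminescence.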

Structure (SMILES)	activity change, negative = inhibition [%]
C=C[C@H]1CN2CC[C@@]3(C(=O)Nc4ccccc43)[C@@H]2C[C@@H]1/C(=C\OC)C(=O)OC	25.3
CC[C@@H]1CN2CC[C@]3(C(=O)Nc4ccccc43)[C@@H]2C[C@@H]1/C(=C\OC)C(=O)OC	29.4
COc1cc2c(cc1O)C[C@H]1c3c(cc(OC)c(O)c3-2)CCN1C	126
C=C[C@H]1CN2CCc3c([nH]c4ccccc34)[C@H]2C[C@@H]1/C(=C\OC)C(=O)OC	-20.2
CCCCCCCCCCCCCCCCCCCC(=O)O	-9.24
COC1=C[C@@]23CCN(C)[C@H](Cc4ccc(OC)c(O)c42)C3=CC1=O	50.7
COC(=O)C1=CO[C@@H](C)[C@@H]2CN3CC[C@@]4(C(=O)Nc5ccccc54)[C@@H]3CC12 (some centres not stated)	95.8

System: not listed separately
Test: Dual reporter qHTS for antagonist of Pregnane X Receptor (hPXR) against the NCATS DSHEA and TCM libraries: Fluorescence Readout (AID 1920061); note: 0% is about no effect
Settings: PXR dual reporter cells, antagonist mode; series mostly up to 40 µM; activity change, negative = inhibition: at the top concentration
Procedure, shortened: as §1

Structure (SMILES)	activity change, negative = inhibition [%]
C=C[C@H]1CN2CC[C@@]3(C(=O)Nc4ccccc43)[C@@H]2C[C@@H]1/C(=C\OC)C(=O)OC	-13.7
CC[C@@H]1CN2CC[C@]3(C(=O)Nc4ccccc43)[C@@H]2C[C@@H]1/C(=C\OC)C(=O)OC	-1.89
C=C[C@H]1CN2CCc3c([nH]c4ccccc34)[C@H]2C[C@@H]1/C(=C\OC)C(=O)OC	-10.5
CCCCCCCCCCCCCCCCCCCC(=O)O	0.128
COC1=C[C@@]23CCN(C)[C@H](Cc4ccc(OC)c(O)c42)C3=CC1=O	3.38
COC(=O)C1=CO[C@@H](C)[C@@H]2CN3CC[C@@]4(C(=O)Nc5ccccc54)[C@@H]3CC12 (some centres not stated)	2.65
